{"source": "PubChem BioAssay", "key": {"[1]": {"test_system": "Human papillomavirus type 1a protein E7 (residues 44-93)", "assay": "small molecules binding HPV E7 44-93 – biochemical, small-molecule microarray, residues 44-93, 635 nm fluorescence, primary screen (AID 1108);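 further: E7 fragment applied at 1 µg/mL in TBST for 1 h at 4 C; score combines spot fluorescence with its signal to noise ratio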", "details": "fluorescence 635 nm, higher = more signal"}, "[2]": {"assay": "hepatitis C replication reporter changes, two-sided – Huh7 cells, luciferase reporter, HCV replication inhibitor project, primary screen (AID 1109);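 further: huh7 hepatoma cells harbouring a luciferase neomycin HCV replicon reporter; luciferase luminescence as measure of HCV replicon replication; test concentration not given here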", "details": "Huh7 HCV replicon luciferase reporter, 48 h; higher = more signal"}, "[3]": {"target": "Left-right determination factor 2 (Homo sapiens) (UniProt O00292)", "sequence (O00292 whole entry, looked up)": "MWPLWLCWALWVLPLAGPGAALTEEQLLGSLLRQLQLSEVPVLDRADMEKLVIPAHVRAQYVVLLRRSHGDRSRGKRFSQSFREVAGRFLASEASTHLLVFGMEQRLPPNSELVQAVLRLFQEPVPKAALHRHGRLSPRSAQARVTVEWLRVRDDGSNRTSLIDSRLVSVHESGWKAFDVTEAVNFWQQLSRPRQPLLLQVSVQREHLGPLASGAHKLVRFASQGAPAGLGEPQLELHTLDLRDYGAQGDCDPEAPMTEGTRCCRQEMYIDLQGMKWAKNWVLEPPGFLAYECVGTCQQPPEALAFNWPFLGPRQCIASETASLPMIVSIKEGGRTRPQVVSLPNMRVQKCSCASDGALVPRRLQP", "assay": "small molecules binding LEFTY2 protein – biochemical, small-molecule microarray, 635 nm fluorescence scan, primary screen (AID 1110)", "details": "higher = more signal"}, "[4]": {"target": "Calmodulin-1 (Homo sapiens) (UniProt P0DP23)", "assay": "small molecules binding calmodulin-1 with EGTA – biochemical, small-molecule microarray, Cy5-labelled CALM1, profiling panel (AID 1111);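 further: labelled calmodulin applied in Tris saline Tween buffer holding calcium plus EGTA and DTT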", "details": "Cy5-CALM1 binding fluorescence, higher = more signal"}, "[5]": {"target": "Calmodulin-1 (Homo sapiens) (UniProt P0DP23)", "assay": "small molecules binding Ca-loaded calmodulin-1 – biochemical, small-molecule microarray, Cy5-labelled CALM1, plus calcium, artefact control for SMM control-protein annotation, profiling panel (AID 1112);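 further: score merges spot fluorescence with signal to noise from triplicate slides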", "details": "Cy5-CALM1 binding fluorescence, higher = more signal"}, "[6]": {"assay": "probe aWnt5a binding to arrayed compounds – biochemical, biotinylated probe, 635/667 nm fluorescence, primary screen (AID 1113);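 further: score merges 667 nm fluorescence intensity with signal-to-noise per printed feature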", "details": "small-molecule microarray, higher = more signal"}, "[7]": {"assay": "probe aShh binding to arrayed compounds – biochemical, biotinylated probe, 635/667 nm fluorescence, primary screen (AID 1114);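 further: probe is biotin-labelled aShh protein from a stem cell growth factor screen; measures binding of labelled protein to compounds printed on the slide; score merges feature fluorescence at 667 nm with signal-to-noise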", "details": "small-molecule microarray, higher = more signal"}, "[8]": {"assay": "probe aNog binding to arrayed compounds – biochemical, biotinylated probe, 635/667 nm fluorescence, primary screen (AID 1115);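 further: probe is biotinylated aNog protein used at 0.15 µg/mL for 1 h at 4 C; z-score combines 667 nm fluorescence of each spot with its signal to noise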", "details": "small-molecule microarray, higher = more signal"}, "[9]": {"target": "Torsin-1A-interacting protein 1 (Homo sapiens) (UniProt Q5JTV8)", "sequence (Q5JTV8 whole entry, looked up)": "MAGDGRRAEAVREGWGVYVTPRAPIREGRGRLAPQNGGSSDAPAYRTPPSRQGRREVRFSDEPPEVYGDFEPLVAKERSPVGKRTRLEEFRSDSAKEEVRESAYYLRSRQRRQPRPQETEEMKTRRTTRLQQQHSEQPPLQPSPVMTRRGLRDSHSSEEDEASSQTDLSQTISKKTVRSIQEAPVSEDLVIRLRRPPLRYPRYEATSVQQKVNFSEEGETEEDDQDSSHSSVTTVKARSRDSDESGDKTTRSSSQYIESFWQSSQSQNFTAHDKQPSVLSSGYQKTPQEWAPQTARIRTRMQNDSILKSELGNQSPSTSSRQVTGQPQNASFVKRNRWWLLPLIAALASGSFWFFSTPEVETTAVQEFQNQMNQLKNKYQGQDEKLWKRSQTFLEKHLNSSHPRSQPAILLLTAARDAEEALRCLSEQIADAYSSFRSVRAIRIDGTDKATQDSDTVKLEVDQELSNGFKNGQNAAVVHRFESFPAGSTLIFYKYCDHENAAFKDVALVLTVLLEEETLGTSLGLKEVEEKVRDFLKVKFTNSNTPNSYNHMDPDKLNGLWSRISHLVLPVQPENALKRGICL", "assay": "compound microarray binding of lysate hLAP1 – cell lysate, small-molecule microarray, COS7 lysate, 635/667 nm fluorescence, primary screen (AID 1116)", "details": "635 nm fluorescence, higher = more signal"}, "[10]": {"target": "Alpha-bungarotoxin (Bungarus multicinctus) (UniProt P60615)", "sequence (P60615 whole entry, looked up)": "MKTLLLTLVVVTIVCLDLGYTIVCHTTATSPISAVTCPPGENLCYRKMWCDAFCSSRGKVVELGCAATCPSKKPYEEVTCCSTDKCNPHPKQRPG", "assay": "compounds binding labelled alpha-BTX control protein – biochemical, small-molecule microarray, Alexa647 label, 635/667 nm fluorescence, artefact control for SMM control protein annotation, profiling panel (AID 1117)", "details": "alpha-BTX-A647 binding fluorescence, higher = more signal"}}}
{"smiles": "NC(=O)NCC#Cc1ccc2c(c1)[C@]1(C(=O)N2)[C@H](c2ccc(OCCO)cc2)N2[C@H](c3ccccc3)[C@H](c3ccccc3)OC(=O)[C@H]2[C@@H]1C(=O)O", "values": [{"measurement": "composite z-score", "setting": "[1]", "value": -0.979}, {"measurement": "z-score", "setting": "[2]", "value": -0.591}, {"measurement": "composite z-score", "setting": "[3]", "value": -0.644}, {"measurement": "composite z-score", "setting": "[4]", "value": 0.024}, {"measurement": "composite z-score", "setting": "[5]", "value": 0.991}, {"measurement": "composite z-score", "setting": "[6]", "value": -0.122}, {"measurement": "composite z-score", "setting": "[7]", "value": -0.102}, {"measurement": "composite z-score", "setting": "[8]", "value": 0.281}, {"measurement": "composite z-score", "setting": "[9]", "value": 0.561}, {"measurement": "composite z-score", "setting": "[10]", "value": 2.44}]}
{"smiles": "O=C1C[C@@](C(=O)NC2CC2)(c2ccc([N+](=O)[O-])cc2)[C@@H](c2ccc(CO)cc2)N1C1CCCCC1", "values": [{"measurement": "composite z-score", "setting": "[1]", "value": 1.44}, {"measurement": "z-score", "setting": "[2]", "value": -2.02}, {"measurement": "composite z-score", "setting": "[3]", "value": 0.257}, {"measurement": "composite z-score", "setting": "[4]", "value": 0.522}, {"measurement": "composite z-score", "setting": "[5]", "value": 0.435}, {"measurement": "composite z-score", "setting": "[6]", "value": -0.1}, {"measurement": "composite z-score", "setting": "[7]", "value": 0.149}, {"measurement": "composite z-score", "setting": "[8]", "value": -0.292}, {"measurement": "composite z-score", "setting": "[9]", "value": 1.43}, {"measurement": "composite z-score", "setting": "[10]", "value": 0.538}]}
{"smiles": "Cc1ccc(S[C@]2(C(=O)NCCCN(C)C)CC(=O)N(Cc3ccccc3C(F)(F)F)[C@@H]2c2ccc(CO)cc2I)cc1", "values": [{"measurement": "composite z-score", "setting": "[1]", "value": 0.545}, {"measurement": "z-score", "setting": "[2]", "value": -2.37}, {"measurement": "composite z-score", "setting": "[3]", "value": -1.17}, {"measurement": "composite z-score", "setting": "[4]", "value": -0.252}, {"measurement": "composite z-score", "setting": "[5]", "value": 0.236}, {"measurement": "composite z-score", "setting": "[6]", "value": 0.264}, {"measurement": "composite z-score", "setting": "[7]", "value": -0.403}, {"measurement": "composite z-score", "setting": "[8]", "value": 1.27}, {"measurement": "composite z-score", "setting": "[9]", "value": 0.28}, {"measurement": "composite z-score", "setting": "[10]", "value": -0.0365}]}
{"smiles": "O=C(NCCN1CCOCC1)[C@@H]1c2ccccc2C(=O)N(Cc2ccc(OC(F)(F)F)cc2)[C@H]1c1ccc(CO)cc1", "values": [{"measurement": "composite z-score", "setting": "[1]", "value": 1.25}, {"measurement": "z-score", "setting": "[2]", "value": -1.29}, {"measurement": "composite z-score", "setting": "[3]", "value": -0.622}, {"measurement": "composite z-score", "setting": "[4]", "value": 0.749}, {"measurement": "composite z-score", "setting": "[5]", "value": 0.337}, {"measurement": "composite z-score", "setting": "[6]", "value": -0.11}, {"measurement": "composite z-score", "setting": "[7]", "value": 0.0756}, {"measurement": "composite z-score", "setting": "[8]", "value": 0.99}, {"measurement": "composite z-score", "setting": "[9]", "value": 1.19}, {"measurement": "composite z-score", "setting": "[10]", "value": 0.0007}]}
{"smiles": "CC(C)C[C@H]1NC(=O)C([C@@H](C)OCc2ccccc2)NC(=O)[C@@]23C(=O)N[C@@H](Cc4ccccc4)C2[C@H](C)[C@@]2(C)O[C@H]2C3/C=C/C/C=C\\CNC1=O", "note": "(stereo not given in full)", "values": [{"measurement": "composite z-score", "setting": "[1]", "value": 0.566}, {"measurement": "z-score", "setting": "[2]", "value": -2.23}, {"measurement": "composite z-score", "setting": "[3]", "value": 0.905}, {"measurement": "composite z-score", "setting": "[4]", "value": 0.216}, {"measurement": "composite z-score", "setting": "[5]", "value": -0.389}, {"measurement": "composite z-score", "setting": "[6]", "value": -0.118}, {"measurement": "composite z-score", "setting": "[7]", "value": -0.0553}, {"measurement": "composite z-score", "setting": "[8]", "value": 0.746}, {"measurement": "composite z-score", "setting": "[9]", "value": 0.174}, {"measurement": "composite z-score", "setting": "[10]", "value": 0.888}]}
{"smiles": "CCCCCCc1nc(-c2ccc(-c3ccc(Cl)c(Cl)c3)o2)cc2c1[Si](C(C)C)(C(C)C)OC2", "values": [{"measurement": "composite z-score", "setting": "[1]", "value": -0.474}, {"measurement": "z-score", "setting": "[2]", "value": -0.967}, {"measurement": "composite z-score", "setting": "[3]", "value": -0.924}, {"measurement": "composite z-score", "setting": "[4]", "value": -0.444}, {"measurement": "composite z-score", "setting": "[5]", "value": 0.742}, {"measurement": "composite z-score", "setting": "[6]", "value": -0.174}, {"measurement": "composite z-score", "setting": "[7]", "value": -0.372}, {"measurement": "composite z-score", "setting": "[8]", "value": -0.278}, {"measurement": "composite z-score", "setting": "[9]", "value": -0.875}, {"measurement": "composite z-score", "setting": "[10]", "value": -0.782}]}
{"smiles": "C=CCOC(=O)[C@H]1[C@@H]2C(=O)O[C@@H](c3ccccc3)[C@@H](c3ccccc3)N2[C@@H](c2ccc(OCCOC(=O)[C@@H]3C[C@@H]4C(=O)N[C@@H](CCCCNC(C)=O)C(=O)N4[C@@H]3c3cccc(OCCO)c3)cc2)[C@]12C(=O)Nc1ccccc12", "values": [{"measurement": "composite z-score", "setting": "[1]", "value": 0.843}, {"measurement": "z-score", "setting": "[2]", "value": -1.48}, {"measurement": "composite z-score", "setting": "[3]", "value": 0.781}, {"measurement": "composite z-score", "setting": "[4]", "value": 0.258}, {"measurement": "composite z-score", "setting": "[5]", "value": 0.121}, {"measurement": "composite z-score", "setting": "[6]", "value": -0.124}, {"measurement": "composite z-score", "setting": "[7]", "value": 0.147}, {"measurement": "composite z-score", "setting": "[8]", "value": 0.254}, {"measurement": "composite z-score", "setting": "[9]", "value": 0.439}, {"measurement": "composite z-score", "setting": "[10]", "value": -0.0506}]}
{"smiles": "COc1ccc(C(O)C2C=CC3C(=O)NC(=O)C3N2Nc2ccc(Cl)cc2Cl)c2ccccc12", "note": "(stereo not given)", "values": [{"measurement": "composite z-score", "setting": "[1]", "value": 0.795}, {"measurement": "z-score", "setting": "[2]", "value": -0.0178}, {"measurement": "composite z-score", "setting": "[3]", "value": -0.65}, {"measurement": "composite z-score", "setting": "[4]", "value": 2.02}, {"measurement": "composite z-score", "setting": "[5]", "value": 1.08}, {"measurement": "composite z-score", "setting": "[6]", "value": -0.181}, {"measurement": "composite z-score", "setting": "[7]", "value": -0.116}, {"measurement": "composite z-score", "setting": "[8]", "value": -1.02}, {"measurement": "composite z-score", "setting": "[9]", "value": 0.693}, {"measurement": "composite z-score", "setting": "[10]", "value": 1.17}]}
